Reference: the supplement of paper PMC11732987, “Enantioselective OTUD7B fragment discovery through chemoproteomics screening and high-throughput optimisation” (Communications Chemistry, 2025)

How the values were obtained:
Test in all cases: log2 ratio of Biotin-Ahx-Ub-VS probe labelling (fragment/DMSO); higher = less target engagement (more negative = stronger competition), active = hit call of the paper (q ≤ 0.05, log2 ratio ≤ -1)
Settings in all cases: compound concentration: 200 uM; treatment time: 3 h
[1] = molecular target: T1, USP42 (UniProt Q9H9J4)
T1 sequence (whole entry): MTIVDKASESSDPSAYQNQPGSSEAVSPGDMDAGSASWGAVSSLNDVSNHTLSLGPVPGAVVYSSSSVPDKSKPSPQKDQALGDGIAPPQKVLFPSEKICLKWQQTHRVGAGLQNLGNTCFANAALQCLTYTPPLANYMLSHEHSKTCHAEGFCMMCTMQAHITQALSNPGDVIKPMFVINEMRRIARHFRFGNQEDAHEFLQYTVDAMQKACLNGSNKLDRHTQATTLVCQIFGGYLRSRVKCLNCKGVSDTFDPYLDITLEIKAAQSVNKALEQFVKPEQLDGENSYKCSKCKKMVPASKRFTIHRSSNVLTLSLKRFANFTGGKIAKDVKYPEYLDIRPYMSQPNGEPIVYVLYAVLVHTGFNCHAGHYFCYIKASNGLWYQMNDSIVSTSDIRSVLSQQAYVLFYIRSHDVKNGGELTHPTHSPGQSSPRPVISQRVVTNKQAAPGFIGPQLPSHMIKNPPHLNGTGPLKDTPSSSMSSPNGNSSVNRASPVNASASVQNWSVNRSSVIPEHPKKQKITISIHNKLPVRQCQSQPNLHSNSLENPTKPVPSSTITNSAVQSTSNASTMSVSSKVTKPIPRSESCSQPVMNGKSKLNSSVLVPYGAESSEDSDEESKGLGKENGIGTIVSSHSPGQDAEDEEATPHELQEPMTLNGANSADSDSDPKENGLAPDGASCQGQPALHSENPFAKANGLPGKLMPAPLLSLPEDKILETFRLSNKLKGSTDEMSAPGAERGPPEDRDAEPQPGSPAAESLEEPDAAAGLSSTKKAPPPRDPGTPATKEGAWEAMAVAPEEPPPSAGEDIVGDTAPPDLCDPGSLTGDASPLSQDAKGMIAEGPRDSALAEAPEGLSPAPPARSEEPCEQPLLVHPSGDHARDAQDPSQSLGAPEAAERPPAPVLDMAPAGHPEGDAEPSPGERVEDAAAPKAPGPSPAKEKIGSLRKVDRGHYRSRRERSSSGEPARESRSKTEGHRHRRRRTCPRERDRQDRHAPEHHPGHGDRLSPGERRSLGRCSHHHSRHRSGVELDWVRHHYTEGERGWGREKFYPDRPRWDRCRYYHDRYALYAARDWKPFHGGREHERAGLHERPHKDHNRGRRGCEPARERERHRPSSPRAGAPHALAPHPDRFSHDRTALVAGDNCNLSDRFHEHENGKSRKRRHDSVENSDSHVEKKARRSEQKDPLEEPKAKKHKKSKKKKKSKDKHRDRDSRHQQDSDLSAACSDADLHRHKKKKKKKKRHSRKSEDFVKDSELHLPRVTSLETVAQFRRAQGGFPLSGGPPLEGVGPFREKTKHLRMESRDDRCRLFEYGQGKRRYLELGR
Outline: (§1)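 Using Biotin-Ahx-Ub-VS at 0.5 µM final for 1 h, DUBs were labelled in HEK293T lysate (495 µg per sample) that had first been treated in triplicate with fragment at 200 µM or vehicle for 3 h. NeutrAvidin enrichment, LysC and trypsin digestion and diaPASEF LC-MS/MS followed. Spectronaut label-free quantities were global-median-normalised. Values are average log2 fragment/vehicle ratios by unpaired t-test, using proteins with ≥2 unique peptides.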

[2] = molecular target: USP46 (UniProt P62068)
Outline: as §1

[3] = molecular target: T2, USP47 (UniProt Q96K76)
T2 sequence (whole entry): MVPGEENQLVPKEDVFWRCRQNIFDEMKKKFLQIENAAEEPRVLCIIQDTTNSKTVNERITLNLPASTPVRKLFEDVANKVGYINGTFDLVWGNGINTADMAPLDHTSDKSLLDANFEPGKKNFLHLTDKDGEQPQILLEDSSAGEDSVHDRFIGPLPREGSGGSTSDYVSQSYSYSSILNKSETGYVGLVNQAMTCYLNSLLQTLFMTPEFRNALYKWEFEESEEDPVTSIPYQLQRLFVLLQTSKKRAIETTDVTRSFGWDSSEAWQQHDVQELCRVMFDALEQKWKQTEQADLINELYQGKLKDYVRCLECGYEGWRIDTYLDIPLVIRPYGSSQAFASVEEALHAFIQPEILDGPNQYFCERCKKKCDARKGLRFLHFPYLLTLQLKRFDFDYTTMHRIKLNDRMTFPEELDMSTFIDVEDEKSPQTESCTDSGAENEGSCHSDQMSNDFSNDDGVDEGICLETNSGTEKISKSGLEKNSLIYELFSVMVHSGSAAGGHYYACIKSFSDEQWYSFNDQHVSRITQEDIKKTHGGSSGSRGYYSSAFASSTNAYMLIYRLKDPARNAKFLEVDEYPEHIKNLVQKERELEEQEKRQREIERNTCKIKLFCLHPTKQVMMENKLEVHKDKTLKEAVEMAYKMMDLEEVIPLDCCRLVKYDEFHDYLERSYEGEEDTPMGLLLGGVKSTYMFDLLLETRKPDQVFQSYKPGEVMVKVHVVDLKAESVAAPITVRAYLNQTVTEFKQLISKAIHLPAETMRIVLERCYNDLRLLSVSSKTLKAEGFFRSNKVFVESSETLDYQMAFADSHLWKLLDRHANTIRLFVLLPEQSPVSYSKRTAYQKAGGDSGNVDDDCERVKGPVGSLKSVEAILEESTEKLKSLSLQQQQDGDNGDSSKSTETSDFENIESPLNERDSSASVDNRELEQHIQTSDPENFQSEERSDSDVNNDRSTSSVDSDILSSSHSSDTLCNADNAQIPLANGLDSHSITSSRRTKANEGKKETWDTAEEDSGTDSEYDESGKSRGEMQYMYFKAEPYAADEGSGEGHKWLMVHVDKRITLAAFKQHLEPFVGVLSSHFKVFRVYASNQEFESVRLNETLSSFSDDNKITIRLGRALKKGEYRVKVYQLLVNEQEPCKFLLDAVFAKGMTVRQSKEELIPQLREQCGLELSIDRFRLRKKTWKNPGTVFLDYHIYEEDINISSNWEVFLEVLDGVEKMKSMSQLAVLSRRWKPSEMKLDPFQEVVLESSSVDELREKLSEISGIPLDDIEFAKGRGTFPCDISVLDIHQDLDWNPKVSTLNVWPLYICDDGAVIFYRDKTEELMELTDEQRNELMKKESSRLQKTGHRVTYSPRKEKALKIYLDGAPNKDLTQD
Outline: as §1

[4] = molecular target: T3, USP48 (UniProt Q86UV5)
T3 sequence (whole entry): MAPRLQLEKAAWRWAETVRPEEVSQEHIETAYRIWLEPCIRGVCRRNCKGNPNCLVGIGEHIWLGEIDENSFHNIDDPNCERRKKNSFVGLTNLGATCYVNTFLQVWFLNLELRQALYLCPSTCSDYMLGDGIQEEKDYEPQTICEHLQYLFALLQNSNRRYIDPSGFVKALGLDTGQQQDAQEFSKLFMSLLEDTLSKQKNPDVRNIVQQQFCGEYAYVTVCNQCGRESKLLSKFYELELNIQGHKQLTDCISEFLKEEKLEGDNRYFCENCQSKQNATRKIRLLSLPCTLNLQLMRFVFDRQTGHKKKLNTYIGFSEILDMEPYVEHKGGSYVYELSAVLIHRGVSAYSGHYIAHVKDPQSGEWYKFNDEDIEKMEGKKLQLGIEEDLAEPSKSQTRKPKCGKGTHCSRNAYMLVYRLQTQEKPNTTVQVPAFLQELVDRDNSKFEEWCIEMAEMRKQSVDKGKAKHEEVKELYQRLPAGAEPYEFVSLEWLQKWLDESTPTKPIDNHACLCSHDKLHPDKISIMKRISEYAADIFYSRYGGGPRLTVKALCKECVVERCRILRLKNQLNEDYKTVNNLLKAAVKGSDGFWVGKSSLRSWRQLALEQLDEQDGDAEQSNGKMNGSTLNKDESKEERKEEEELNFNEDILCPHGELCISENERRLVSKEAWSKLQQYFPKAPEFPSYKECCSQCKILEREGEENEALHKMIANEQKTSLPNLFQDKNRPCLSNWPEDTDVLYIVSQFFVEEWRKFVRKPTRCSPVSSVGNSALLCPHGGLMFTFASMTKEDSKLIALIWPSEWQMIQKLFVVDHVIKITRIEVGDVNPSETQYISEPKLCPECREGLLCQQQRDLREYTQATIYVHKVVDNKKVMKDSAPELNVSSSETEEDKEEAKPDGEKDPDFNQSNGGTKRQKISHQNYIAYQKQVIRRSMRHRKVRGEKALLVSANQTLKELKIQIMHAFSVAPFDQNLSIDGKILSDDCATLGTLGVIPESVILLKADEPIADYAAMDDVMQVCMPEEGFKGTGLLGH
Outline: as §1

[5] = molecular target: T4, USP5 (UniProt P45974)
T4 sequence (whole entry): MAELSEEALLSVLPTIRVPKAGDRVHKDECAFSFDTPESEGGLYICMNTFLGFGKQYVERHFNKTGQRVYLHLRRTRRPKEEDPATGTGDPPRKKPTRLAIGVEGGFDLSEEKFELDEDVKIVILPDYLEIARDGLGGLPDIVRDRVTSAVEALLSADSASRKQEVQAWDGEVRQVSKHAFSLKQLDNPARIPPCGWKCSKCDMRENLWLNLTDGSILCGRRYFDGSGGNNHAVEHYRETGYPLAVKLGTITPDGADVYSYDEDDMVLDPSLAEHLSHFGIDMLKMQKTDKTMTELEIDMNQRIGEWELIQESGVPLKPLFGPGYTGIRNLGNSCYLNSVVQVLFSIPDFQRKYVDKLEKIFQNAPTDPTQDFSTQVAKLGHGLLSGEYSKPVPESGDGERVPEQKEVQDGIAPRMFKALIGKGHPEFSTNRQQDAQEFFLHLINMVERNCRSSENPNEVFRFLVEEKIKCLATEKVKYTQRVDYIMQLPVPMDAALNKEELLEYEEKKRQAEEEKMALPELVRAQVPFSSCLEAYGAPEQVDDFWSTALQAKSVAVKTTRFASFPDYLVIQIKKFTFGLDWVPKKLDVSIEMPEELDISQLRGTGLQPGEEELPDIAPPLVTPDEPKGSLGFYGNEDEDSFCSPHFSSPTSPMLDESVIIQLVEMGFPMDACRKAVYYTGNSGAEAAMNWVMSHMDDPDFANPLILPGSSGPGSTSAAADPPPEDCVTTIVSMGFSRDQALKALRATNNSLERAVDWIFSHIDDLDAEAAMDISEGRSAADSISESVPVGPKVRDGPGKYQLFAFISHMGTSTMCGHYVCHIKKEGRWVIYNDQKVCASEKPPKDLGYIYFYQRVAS
Outline: as §1

[6] = molecular target: USP54 (UniProt Q70EL1)
Outline: as §1

[7] = molecular target: USP7 (UniProt Q93009)
Outline: as §1

[8] = molecular target: T5, USP8 (UniProt P40818)
T5 sequence (whole entry): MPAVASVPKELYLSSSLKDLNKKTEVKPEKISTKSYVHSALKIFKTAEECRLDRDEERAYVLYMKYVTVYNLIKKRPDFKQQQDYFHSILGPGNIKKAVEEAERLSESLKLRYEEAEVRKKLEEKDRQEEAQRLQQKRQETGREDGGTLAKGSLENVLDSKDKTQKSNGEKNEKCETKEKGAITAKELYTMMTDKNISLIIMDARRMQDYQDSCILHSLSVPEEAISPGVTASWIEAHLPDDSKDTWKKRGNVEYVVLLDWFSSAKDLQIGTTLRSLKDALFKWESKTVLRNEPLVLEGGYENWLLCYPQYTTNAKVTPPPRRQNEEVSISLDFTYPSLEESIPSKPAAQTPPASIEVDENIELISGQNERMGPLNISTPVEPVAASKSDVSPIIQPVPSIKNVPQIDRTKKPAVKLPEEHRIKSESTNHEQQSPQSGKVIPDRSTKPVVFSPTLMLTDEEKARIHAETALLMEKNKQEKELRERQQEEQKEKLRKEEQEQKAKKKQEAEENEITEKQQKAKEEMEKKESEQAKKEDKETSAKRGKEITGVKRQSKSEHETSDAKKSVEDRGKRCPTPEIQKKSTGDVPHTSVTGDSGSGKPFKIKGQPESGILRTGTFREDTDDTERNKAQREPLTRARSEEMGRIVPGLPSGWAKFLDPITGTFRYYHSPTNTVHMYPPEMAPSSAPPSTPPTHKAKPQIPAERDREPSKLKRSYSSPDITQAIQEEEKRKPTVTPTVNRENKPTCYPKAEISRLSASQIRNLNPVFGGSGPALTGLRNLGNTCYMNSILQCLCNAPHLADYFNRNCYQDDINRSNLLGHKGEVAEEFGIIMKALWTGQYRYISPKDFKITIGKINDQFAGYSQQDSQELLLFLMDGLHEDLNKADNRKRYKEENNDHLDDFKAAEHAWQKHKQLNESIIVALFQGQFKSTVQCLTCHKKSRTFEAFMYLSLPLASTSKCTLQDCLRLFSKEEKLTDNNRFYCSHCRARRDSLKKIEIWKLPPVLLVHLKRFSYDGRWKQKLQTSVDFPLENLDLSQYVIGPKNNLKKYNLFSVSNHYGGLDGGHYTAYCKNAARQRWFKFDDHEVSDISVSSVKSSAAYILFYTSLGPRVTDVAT
Outline: as §1

[9] = molecular target: USP9X (UniProt Q93008)
Outline: as §1

[10] = molecular target: UniProt O00487
Outline: as §1

Measured: log2 ratio of Biotin-Ahx-Ub-VS probe labelling

Sequence of USP9X (Q93008 whole entry): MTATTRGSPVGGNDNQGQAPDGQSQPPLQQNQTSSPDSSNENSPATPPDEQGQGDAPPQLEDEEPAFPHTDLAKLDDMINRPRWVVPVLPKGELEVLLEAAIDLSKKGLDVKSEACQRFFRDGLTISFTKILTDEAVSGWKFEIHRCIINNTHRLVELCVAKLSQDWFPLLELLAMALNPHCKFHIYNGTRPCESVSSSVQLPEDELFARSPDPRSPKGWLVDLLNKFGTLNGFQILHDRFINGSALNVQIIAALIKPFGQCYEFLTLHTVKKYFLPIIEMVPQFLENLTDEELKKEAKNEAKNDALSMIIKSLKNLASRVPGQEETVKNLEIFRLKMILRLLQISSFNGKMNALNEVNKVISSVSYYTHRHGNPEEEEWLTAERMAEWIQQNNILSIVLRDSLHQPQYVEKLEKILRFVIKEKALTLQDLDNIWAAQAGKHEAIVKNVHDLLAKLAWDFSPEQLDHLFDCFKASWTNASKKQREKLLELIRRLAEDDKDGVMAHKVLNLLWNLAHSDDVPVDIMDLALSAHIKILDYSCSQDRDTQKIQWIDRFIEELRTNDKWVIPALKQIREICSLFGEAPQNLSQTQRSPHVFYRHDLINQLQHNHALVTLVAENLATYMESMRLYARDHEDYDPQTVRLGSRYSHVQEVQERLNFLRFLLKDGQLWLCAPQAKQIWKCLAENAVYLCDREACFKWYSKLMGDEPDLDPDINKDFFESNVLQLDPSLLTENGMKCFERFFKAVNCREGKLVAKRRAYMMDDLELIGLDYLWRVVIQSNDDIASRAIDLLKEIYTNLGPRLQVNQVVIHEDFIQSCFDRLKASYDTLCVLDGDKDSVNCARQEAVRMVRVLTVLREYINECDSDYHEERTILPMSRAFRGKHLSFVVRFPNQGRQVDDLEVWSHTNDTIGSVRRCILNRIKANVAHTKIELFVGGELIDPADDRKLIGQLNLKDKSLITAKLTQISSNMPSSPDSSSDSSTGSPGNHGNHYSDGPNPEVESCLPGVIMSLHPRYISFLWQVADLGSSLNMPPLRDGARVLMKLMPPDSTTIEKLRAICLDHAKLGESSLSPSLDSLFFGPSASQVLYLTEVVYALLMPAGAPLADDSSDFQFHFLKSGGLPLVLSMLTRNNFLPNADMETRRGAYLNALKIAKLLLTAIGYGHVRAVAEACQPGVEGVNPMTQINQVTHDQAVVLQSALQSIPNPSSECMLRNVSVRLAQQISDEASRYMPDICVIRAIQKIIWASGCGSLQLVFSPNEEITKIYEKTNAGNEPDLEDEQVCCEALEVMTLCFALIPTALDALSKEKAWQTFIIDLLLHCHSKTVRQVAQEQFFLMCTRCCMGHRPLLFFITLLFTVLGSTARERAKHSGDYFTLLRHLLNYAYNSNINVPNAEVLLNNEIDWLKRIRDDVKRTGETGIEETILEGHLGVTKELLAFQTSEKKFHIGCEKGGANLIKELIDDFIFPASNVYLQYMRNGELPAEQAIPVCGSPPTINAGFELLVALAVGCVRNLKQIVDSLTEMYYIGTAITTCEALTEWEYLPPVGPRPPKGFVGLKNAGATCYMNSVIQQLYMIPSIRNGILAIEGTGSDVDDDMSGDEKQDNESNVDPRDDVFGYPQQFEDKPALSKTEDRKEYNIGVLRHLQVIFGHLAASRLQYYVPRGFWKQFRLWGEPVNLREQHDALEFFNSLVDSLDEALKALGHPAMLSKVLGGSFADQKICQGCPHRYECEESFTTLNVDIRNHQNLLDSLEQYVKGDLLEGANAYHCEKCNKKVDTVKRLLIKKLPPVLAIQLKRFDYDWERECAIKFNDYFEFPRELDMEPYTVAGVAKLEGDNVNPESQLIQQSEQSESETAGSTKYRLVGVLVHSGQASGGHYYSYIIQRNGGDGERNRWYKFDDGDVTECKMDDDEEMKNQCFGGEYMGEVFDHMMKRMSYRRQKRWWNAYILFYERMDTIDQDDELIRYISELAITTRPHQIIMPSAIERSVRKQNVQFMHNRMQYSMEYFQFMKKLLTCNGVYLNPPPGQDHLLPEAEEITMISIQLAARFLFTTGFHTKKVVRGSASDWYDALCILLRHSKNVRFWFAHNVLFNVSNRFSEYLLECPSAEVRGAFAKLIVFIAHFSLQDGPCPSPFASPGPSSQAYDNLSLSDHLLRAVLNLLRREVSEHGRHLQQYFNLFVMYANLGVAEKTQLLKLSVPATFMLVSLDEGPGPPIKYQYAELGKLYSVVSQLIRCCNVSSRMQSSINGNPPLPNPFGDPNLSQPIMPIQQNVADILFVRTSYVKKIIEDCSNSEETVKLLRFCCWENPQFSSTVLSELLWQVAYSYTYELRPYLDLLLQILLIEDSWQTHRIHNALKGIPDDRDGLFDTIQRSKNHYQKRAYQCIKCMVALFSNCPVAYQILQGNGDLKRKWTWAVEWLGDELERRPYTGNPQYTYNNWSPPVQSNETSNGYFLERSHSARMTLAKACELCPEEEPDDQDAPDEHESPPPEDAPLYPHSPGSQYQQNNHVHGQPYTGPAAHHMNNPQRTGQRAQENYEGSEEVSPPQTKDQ
Sequence of USP7 (Q93009 whole entry, looked up): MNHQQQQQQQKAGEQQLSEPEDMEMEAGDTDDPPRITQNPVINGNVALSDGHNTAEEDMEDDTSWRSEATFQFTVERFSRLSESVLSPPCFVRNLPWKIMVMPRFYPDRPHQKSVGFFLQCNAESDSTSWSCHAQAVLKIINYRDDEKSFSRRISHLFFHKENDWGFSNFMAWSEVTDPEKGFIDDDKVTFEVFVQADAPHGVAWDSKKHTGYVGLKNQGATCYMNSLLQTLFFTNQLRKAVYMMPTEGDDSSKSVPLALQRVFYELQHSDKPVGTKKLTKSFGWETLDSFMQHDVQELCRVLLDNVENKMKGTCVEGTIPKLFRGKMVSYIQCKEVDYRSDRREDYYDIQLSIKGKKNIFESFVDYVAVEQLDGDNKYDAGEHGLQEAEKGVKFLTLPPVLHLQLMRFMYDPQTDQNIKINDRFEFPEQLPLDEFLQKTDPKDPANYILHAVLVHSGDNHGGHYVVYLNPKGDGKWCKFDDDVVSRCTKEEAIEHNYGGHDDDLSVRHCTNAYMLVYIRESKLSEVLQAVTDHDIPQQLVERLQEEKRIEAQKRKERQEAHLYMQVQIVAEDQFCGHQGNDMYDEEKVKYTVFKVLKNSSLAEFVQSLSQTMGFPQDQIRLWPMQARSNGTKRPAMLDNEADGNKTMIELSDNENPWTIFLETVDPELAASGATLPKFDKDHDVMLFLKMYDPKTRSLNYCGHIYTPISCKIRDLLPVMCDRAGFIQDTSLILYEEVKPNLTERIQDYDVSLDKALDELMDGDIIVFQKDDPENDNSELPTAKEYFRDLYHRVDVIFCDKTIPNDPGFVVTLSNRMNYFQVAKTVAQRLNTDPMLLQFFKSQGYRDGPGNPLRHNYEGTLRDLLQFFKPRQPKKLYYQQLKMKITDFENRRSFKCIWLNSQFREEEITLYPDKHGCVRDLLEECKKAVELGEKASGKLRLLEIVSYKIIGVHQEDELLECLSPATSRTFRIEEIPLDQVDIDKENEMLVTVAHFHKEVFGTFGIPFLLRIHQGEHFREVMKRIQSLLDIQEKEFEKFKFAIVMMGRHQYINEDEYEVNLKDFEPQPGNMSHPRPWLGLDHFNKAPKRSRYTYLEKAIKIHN
Sequence of UniProt O00487 (O00487 whole entry): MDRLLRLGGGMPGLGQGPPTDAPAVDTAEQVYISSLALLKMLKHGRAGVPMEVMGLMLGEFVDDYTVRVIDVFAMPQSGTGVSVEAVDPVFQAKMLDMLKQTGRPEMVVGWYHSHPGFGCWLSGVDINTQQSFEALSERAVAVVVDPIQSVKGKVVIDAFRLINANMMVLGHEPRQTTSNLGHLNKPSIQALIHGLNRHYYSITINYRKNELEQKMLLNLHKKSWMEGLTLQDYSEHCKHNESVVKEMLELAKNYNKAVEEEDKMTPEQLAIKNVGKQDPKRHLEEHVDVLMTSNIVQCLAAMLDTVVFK
Sequence of USP46 (P62068 whole entry): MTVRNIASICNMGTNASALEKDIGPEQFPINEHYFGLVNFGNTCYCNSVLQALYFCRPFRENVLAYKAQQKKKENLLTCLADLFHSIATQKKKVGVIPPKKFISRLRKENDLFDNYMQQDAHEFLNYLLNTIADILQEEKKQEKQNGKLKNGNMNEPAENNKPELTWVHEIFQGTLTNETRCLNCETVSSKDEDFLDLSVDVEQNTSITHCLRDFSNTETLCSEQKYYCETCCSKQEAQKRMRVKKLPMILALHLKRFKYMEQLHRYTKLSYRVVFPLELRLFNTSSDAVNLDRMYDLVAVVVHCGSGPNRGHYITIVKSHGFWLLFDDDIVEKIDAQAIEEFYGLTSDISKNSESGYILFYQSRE

O=C(CCl)Nc1cc(Cl)ccc1C(=O)O
inactive: [1] -0.11 | [2] 0.0628 | [3] 0.0765 | [4] 0.232 | [5] 0.436 | [6] 0.0975 | [7] 0.19 | [8] -0.256 | [9] -0.165 | [10] -0.0135
